Key:
Assay in all cases: DAPPL (digital affinity profiling via proximity ligation, sequencing); 10 mM Tris-HCl pH 7.5, 50 mM NaCl, 1 mM DTT, 4% glycerol, room temperature, 30 min; GST-TFs on glutathione beads, 16-mer random dsDNA library, 0.1% formaldehyde crosslink after washing; high values mean tight binding
Conditions in all cases: protein: recombinant; tags: N-terminal GST; dsDNA, one strand shown
GABPA = molecular target: T1, GABPA (Homo sapiens, UniProt Q06546 1-454)
T1 sequence: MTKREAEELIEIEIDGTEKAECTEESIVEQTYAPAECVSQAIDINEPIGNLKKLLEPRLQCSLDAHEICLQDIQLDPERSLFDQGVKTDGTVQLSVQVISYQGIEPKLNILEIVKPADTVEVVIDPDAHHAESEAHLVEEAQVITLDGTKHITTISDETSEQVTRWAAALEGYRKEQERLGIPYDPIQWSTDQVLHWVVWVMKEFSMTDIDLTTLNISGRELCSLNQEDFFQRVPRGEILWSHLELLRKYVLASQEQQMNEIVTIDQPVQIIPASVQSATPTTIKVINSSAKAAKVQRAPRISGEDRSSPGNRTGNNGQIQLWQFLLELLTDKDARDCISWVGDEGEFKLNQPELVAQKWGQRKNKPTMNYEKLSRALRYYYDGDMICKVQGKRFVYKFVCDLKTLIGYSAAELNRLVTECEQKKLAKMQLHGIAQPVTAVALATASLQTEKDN
Outline: (§1)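 Human transcription factors were made in yeast as GST fusions, captured on glutathione beads and barcoded with DNA. With a tag-only sample included, the pool was incubated with 200 nmole of a random double-stranded 16-mer DNA library in Tris/NaCl/DTT/glycerol buffer at room temperature for 30 min, then crosslinked with 0.1% formaldehyde after washing, ligated by proximity, amplified and sequenced. For binding signal, each hexamer's read frequency for a factor is divided by its frequency for the tag-only sample.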

ERG = molecular target: T2, ERG (Homo sapiens, UniProt P11308 1-479)
T2 sequence: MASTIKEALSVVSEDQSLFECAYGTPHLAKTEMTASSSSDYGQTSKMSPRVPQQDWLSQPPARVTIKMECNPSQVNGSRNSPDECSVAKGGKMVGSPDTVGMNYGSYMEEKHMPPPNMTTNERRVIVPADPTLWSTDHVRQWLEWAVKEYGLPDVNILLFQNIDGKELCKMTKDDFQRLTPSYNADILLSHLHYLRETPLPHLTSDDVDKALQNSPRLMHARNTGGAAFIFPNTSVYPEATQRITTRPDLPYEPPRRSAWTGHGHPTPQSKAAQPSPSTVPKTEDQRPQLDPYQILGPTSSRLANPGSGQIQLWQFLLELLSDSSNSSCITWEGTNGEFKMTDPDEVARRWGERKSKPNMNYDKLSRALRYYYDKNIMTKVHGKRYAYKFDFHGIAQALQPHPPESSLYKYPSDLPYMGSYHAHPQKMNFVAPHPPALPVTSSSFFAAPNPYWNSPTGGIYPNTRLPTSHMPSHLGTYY
Outline: as §1

ELF1 = ELF1 (Homo sapiens, UniProt P32519 1-619)
Outline: as §1

EHF = molecular target: T3, EHF (Homo sapiens, UniProt Q9NZC4 1-300)
T3 sequence: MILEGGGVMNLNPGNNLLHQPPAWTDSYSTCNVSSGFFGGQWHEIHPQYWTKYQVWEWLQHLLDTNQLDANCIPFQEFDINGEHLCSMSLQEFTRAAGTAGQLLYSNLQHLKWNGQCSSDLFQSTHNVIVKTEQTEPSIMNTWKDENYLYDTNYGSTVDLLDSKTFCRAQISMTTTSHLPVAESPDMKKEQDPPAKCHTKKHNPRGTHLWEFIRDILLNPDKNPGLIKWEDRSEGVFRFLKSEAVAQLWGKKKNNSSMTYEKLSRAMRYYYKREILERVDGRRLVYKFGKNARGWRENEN
Outline: as §1

ELK3 = molecular target: T4, ELK3 (Homo sapiens, UniProt P41970 1-407)
T4 sequence: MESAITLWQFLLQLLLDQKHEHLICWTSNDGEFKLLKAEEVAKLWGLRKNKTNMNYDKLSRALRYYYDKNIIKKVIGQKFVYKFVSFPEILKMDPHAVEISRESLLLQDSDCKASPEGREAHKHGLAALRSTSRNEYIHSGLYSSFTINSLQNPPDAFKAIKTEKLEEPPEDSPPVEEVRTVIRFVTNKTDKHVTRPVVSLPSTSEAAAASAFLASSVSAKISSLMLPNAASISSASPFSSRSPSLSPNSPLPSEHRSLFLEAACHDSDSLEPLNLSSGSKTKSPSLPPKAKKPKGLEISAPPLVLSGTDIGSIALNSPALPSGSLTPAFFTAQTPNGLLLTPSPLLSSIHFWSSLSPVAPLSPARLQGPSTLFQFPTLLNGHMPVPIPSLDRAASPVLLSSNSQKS
Outline: as §1

SPIC = molecular target: T5, SPIC (Homo sapiens, UniProt Q8N5J4 1-248)
T5 sequence: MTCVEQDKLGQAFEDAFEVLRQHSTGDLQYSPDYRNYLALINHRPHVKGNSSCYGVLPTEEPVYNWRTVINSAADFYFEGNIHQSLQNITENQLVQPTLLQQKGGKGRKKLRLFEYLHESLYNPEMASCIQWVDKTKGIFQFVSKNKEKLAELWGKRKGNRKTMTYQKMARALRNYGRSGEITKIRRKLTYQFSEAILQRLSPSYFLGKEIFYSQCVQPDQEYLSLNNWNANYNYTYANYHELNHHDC
Outline: as §1

ETV1 = ETV1 (Homo sapiens, UniProt P50549 1-477)
Outline: as §1

ERF = molecular target: T6, ERF (Homo sapiens, UniProt P50548 1-548)
T6 sequence: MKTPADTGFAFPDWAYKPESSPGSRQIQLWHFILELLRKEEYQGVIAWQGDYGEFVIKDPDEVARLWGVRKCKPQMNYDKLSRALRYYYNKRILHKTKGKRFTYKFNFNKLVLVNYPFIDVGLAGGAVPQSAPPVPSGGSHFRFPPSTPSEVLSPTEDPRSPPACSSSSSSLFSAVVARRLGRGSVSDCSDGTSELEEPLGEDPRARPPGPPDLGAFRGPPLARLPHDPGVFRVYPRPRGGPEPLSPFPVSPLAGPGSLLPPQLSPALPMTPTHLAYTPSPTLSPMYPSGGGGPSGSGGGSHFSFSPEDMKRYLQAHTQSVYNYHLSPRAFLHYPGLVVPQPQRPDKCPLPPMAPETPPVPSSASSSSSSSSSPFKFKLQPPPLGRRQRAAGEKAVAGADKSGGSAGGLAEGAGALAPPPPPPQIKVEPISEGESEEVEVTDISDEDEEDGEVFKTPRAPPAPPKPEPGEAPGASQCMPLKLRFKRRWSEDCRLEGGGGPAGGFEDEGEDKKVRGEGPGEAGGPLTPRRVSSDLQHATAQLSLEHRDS
Outline: as §1

ETV3L = molecular target: T7, ETV3L (Homo sapiens, UniProt Q6ZN32 1-361)
T7 sequence: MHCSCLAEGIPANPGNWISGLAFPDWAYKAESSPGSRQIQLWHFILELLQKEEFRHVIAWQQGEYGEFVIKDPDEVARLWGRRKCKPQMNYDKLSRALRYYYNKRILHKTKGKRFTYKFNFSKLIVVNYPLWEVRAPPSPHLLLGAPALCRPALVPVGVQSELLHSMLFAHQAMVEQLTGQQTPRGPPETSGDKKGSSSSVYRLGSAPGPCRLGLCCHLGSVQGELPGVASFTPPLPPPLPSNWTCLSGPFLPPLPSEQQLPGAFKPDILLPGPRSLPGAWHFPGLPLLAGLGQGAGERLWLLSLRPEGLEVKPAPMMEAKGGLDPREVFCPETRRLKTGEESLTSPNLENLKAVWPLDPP
Outline: as §1

ETS2 = molecular target: T8, ETS2 (Homo sapiens, UniProt P15036 1-469)
T8 sequence: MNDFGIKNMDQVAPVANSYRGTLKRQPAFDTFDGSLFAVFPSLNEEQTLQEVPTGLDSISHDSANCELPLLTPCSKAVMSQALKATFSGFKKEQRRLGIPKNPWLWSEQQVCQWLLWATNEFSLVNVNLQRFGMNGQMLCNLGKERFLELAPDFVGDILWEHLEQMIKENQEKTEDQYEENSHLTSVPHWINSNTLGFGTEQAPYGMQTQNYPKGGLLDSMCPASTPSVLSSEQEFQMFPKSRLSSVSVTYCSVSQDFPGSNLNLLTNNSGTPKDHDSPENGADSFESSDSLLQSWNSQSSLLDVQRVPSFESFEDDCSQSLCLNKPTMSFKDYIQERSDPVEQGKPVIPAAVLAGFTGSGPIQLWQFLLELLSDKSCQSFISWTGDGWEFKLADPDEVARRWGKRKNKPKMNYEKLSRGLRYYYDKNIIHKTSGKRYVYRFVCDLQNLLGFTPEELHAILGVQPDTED
Outline: as §1

ETV7 = molecular target: T9, ETV7 (Homo sapiens, UniProt Q9Y603 1-341)
T9 sequence: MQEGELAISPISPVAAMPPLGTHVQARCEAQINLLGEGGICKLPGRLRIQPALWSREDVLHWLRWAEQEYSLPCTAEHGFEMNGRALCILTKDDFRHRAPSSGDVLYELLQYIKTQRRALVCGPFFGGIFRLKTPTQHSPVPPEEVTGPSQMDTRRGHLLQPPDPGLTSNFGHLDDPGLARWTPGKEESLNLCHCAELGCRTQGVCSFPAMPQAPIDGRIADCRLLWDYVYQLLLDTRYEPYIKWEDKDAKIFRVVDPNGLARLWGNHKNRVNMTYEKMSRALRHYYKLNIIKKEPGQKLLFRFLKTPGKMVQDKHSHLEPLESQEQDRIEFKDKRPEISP
Outline: as §1

ETV3 = molecular target: T10, ETV3 (Homo sapiens, UniProt P41162-2 1-143)
T10 sequence: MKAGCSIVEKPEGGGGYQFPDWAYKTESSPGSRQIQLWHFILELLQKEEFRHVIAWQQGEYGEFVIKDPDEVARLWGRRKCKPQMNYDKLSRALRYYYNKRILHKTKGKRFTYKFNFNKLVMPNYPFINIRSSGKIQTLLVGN
Outline: as §1

Sequence of ETV1 (P50549 whole entry): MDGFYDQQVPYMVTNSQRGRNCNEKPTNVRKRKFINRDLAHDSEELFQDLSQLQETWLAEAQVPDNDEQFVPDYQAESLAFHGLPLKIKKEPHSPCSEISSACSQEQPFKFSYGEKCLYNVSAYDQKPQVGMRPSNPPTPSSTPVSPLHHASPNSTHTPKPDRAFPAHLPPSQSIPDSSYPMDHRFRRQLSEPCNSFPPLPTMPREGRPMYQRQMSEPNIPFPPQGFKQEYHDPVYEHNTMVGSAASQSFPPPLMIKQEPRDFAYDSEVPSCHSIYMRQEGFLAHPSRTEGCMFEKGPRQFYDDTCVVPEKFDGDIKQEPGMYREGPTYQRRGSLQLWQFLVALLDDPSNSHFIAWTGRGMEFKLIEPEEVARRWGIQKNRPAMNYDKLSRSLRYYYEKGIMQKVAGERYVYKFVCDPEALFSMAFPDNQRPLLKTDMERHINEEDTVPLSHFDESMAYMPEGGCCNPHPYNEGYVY
Sequence of ELF1 (P32519 whole entry): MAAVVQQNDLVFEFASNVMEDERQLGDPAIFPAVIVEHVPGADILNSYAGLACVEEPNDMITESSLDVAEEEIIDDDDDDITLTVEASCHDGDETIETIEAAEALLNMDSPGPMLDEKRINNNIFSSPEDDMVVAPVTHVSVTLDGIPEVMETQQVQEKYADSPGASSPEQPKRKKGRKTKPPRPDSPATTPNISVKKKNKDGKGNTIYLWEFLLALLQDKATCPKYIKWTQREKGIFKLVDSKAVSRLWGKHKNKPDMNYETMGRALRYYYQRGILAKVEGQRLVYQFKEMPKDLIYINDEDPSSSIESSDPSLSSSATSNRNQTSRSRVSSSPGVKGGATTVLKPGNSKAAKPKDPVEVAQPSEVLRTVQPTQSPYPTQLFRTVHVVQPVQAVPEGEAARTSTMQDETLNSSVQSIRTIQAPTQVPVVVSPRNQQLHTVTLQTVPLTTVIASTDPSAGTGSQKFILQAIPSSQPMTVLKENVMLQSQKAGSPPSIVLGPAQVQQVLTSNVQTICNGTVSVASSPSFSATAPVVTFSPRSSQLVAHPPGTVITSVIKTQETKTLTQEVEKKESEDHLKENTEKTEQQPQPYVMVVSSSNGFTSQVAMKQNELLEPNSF

**Q.** With TCTAGA as the sequence, how does the binding signal (GABPA) read?
**A.** 1.02 fold enrichment (6-mer frequency, TF over GST control)

**Q.** What about the binding signal (ERG) of the same sequence?
**A.** 1 fold enrichment (6-mer frequency, TF over GST control)

**Q.** What about the binding signal (ELF1) of the same sequence?
**A.** 1 fold enrichment (6-mer frequency, TF over GST control)

**Q.** And the binding signal (EHF)?
**A.** 1.11 fold enrichment (6-mer frequency, TF over GST control)

**Q.** What about the binding signal (ELK3) of the same sequence?
**A.** 1.18 fold enrichment (6-mer frequency, TF over GST control)

**Q.** What about the binding signal (SPIC) of the same sequence?
**A.** 1.05 fold enrichment (6-mer frequency, TF over GST control)

**Q.** What about the binding signal (ETV1) of the same sequence?
**A.** 1.02 fold enrichment (6-mer frequency, TF over GST control)

**Q.** What about the binding signal (ERF) of the same sequence?
**A.** 1.03 fold enrichment (6-mer frequency, TF over GST control)

**Q.** What about the binding signal (ETV3L) of the same sequence?
**A.** 1.03 fold enrichment (6-mer frequency, TF over GST control)

**Q.** And the binding signal (ETS2)?
**A.** 1.05 fold enrichment (6-mer frequency, TF over GST control)

**Q.** What about the binding signal (ETV7) of the same sequence?
**A.** 1.03 fold enrichment (6-mer frequency, TF over GST control)

**Q.** What about the binding signal (ETV3) of the same sequence?
**A.** 1.04 fold enrichment (6-mer frequency, TF over GST control)

Reference: PMC7862700, “An all-to-all approach to the identification of sequence-specific readers for epigenetic DNA modifications on cytosine”
